Measured values published in PubChem BioAssay.
Active and inactive are the calls of the source.

Columns and labels:
[1] = binders of probe aFSTL3 on microarray, primary screen, stem cell growth factor project, biochemical, small-molecule microarray, fluorescence 635/667 (AID 1064); settings: higher = more signal;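 further: measures binding of the biotinylated anti-FSTL3 antibody to printed compounds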
[2] = binders from COS7 lysate, DM2A8 probe, primary screen, torsin A project, cell lysate, small-molecule microarray, fluorescence 635/667 (AID 1065); settings: higher = more signal, COS7 lysate expressing mutant human TOR1A
[3] = binders of probe aFGF2 on microarray, primary screen, stem cell growth factor project, biochemical, small-molecule microarray, fluorescence 635/667 (AID 1067); settings: higher = more signal;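 further: measures binding of biotinylated aFGF2 protein to printed compounds on slides; z-score merges feature fluorescence and signal-to-noise across triplicate slides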
[4] = binders of probe aFGF10 on microarray, primary screen, stem cell growth factor project, biochemical, small-molecule microarray, fluorescence 635/667 (AID 1071); settings: higher = more signal;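 further: score merges 667 nm spot intensity and signal to noise from triplicate slides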
[5] = target: Neurogenic locus notch homolog protein 2 (Homo sapiens) (UniProt Q04721); test: Notch2 binders on small-molecule microarrays, primary screen, biochemical, small-molecule microarray, 635 nm fluorescence, stem cell growth factors (AID 1073); settings: Notch2 binding, higher = more signal
[6] = target: Pro-neuregulin-1, membrane-bound isoform (Homo sapiens) (UniProt Q02297); test: NRG1 binders on small-molecule microarrays, primary screen, psychiatric disease protein project, biochemical, small-molecule microarray, fluorescence 635/667 (AID 1075); settings: NRG1 binding, 635 nm fluorescence, higher = more signal;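 further: score combines 667 nm spot fluorescence with signal to noise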
[7] = tested on: Neuregulin-1 EGF-like domain; test: binders of neuregulin-1 EGF-like domain, primary screen, biochemical, small-molecule microarray, 635 nm fluorescence (AID 1081); settings: small-molecule microarray binding, higher = more signal;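 further: binding of the protein to compounds printed on small-molecule microarray slides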
[8] = FRG1 promoter luciferase signal modulators, primary screen, FRG1 inhibition for FSHD, cell-based, C2C12 myotubes, firefly/Renilla luciferase, luminescence (AID 1084); settings: higher = more signal, called active from +8 up or from −8 down
[9] = binders of probe aFST on microarray, primary screen, stem cell growth factor project, biochemical, small-molecule microarray, fluorescence 635/667 (AID 1086); settings: higher = more signal;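 further: score merges 667 nm fluorescence with signal-to-noise of each printed compound spot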
[10] = binders of probe aHhip on microarray, primary screen, stem cell growth factor project, biochemical, small-molecule microarray, fluorescence 635/667 (AID 1087); settings: higher = more signal;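 further: score merges spot fluorescence at 667nm with spot signal to noise ratio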

Pro-neuregulin-1, membrane-bound isoform (Homo sapiens), sequence (Q02297 whole entry, looked up, the tested form may be a part, canonical isoform): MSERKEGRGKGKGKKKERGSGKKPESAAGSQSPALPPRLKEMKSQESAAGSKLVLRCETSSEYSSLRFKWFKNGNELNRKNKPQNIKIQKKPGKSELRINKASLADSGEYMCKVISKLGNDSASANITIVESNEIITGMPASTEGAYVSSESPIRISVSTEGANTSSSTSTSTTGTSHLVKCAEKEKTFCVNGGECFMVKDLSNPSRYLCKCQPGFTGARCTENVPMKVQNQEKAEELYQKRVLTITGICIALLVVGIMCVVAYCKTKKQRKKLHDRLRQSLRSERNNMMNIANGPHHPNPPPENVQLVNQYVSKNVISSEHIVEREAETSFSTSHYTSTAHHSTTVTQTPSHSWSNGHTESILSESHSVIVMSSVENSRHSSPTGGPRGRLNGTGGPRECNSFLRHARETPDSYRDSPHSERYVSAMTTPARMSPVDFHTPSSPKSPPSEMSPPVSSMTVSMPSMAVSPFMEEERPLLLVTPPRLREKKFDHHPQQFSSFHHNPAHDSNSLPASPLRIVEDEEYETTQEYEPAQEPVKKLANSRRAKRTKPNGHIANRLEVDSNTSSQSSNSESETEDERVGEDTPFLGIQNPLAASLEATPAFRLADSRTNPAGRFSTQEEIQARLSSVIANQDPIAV
Neurogenic locus notch homolog protein 2 (Homo sapiens), sequence (Q04721 whole entry, looked up, canonical isoform): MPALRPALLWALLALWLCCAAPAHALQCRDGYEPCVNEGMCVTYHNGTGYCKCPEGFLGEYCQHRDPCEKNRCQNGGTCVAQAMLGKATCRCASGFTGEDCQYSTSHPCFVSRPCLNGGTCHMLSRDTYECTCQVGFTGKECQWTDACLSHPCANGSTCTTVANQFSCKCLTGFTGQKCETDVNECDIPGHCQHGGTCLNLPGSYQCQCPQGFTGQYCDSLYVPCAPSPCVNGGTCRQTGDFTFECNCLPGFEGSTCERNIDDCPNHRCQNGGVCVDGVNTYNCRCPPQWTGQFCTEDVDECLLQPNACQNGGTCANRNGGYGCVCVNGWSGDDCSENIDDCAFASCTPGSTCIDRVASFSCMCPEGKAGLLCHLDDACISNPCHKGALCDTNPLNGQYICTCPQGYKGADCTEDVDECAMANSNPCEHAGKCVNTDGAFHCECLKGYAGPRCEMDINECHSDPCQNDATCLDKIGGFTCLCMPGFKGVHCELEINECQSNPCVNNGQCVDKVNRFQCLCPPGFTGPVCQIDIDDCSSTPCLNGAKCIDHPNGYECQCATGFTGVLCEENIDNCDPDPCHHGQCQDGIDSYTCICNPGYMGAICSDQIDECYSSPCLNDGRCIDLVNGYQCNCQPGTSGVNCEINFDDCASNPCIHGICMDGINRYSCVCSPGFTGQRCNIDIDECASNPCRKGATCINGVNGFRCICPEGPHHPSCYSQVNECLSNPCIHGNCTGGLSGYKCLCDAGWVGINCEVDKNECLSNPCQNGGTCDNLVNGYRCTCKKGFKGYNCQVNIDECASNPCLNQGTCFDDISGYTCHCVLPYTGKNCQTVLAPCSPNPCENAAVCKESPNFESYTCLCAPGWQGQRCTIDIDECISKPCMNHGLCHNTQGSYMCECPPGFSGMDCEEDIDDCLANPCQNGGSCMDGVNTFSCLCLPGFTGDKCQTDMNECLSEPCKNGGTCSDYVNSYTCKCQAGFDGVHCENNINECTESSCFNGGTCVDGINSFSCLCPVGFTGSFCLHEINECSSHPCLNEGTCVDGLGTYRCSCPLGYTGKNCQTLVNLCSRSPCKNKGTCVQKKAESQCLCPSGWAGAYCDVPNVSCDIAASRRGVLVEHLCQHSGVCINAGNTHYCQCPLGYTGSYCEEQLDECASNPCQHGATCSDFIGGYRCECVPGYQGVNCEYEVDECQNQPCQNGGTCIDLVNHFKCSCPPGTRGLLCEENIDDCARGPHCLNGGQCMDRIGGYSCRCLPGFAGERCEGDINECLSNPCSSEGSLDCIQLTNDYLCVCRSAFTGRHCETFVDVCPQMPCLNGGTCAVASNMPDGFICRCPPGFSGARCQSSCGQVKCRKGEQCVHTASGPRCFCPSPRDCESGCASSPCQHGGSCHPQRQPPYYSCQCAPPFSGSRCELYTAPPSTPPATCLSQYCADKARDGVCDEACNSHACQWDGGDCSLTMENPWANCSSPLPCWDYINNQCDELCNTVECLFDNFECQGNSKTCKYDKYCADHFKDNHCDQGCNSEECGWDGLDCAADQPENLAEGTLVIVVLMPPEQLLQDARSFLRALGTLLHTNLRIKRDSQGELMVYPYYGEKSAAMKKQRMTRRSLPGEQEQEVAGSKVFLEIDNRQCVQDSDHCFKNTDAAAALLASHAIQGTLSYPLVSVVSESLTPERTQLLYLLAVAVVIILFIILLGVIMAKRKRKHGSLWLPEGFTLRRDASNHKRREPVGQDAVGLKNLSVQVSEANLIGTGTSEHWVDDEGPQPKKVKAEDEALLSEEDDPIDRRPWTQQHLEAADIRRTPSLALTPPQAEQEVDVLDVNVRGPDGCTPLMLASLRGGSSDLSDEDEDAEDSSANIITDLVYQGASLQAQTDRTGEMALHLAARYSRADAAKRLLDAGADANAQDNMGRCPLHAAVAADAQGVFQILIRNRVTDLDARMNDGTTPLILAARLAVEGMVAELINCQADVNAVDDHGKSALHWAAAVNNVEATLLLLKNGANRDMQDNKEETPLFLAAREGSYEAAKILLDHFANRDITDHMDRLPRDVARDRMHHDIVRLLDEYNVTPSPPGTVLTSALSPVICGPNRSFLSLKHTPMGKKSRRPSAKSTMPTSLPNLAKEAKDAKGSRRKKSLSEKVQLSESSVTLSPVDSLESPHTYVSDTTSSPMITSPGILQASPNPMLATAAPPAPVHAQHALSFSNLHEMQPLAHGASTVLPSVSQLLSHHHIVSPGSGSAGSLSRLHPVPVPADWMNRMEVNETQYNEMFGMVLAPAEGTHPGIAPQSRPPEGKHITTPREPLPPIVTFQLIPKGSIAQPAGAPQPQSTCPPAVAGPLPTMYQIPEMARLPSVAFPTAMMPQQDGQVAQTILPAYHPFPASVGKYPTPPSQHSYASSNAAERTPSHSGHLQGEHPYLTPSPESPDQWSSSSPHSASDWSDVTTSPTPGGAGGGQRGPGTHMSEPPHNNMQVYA

Row | SMILES | composite z-score [1] | composite z-score [2] | composite z-score [3] | composite z-score [4] | composite z-score [5] | composite z-score [6] | composite z-score [7] | z-score [8] | composite z-score [9] | composite z-score [10]
1 | COc1ccc(O[C@H]2C=C[C@@H](c3ccccc3)O[C@@H]2COC(=O)CCC(C)=NOC[C@@H](O)[C@H]2O[C@@H]3OC(C)(C)O[C@@H]3[C@H]2O)cc1 | -0.522 | 0.62 | -0.102 | 0.497 | 0.624 | 0.0094 | 0.724 | 0.452 (inactive) | 0.659 | -0.0994
2 | CC(=O)OC[C@H]1O[C@H](C#Cc2ccccc2)C=C[C@@H]1OC(C)=O | -0.306 | -0.0613 | -0.0474 | 0.346 | 0.32 | 0.232 | -0.11 | -0.284 (inactive) | 0.0157 | 0.281
3 | CSCC[C@@H]1NC(=O)CC=C[C@@H](C)COC(=O)[C@@H](C)COC1=O | -0.324 | 2.62 | -0.144 | -0.456 | -0.239 | -1.21 | 0.129 | -0.371 (inactive) | -0.485 | -0.391
4 | CO[C@H]1COC(=O)CC=C[C@@H](C)[C@H](OC)COC(=O)CCC[C@@H]1C | -0.344 | 1.58 | -0.187 | 0.238 | -0.438 | -0.35 | -0.137 | 0.444 (inactive) | -0.126 | 0.176
5 | CCN1C(=O)[C@H]2[C@H]3[C@H](O)[C@H](O)CC(=NNC(=O)OCc4ccc(OC)cc4)[C@@H]3CC[C@H]2C1=O | 1.28 | -0.0691 | -0.0235 | 0.0306 | -0.213 | -0.295 | -0.46 | 0.127 (inactive) | 0.508 | -0.374
6 | C=CC[C@@H]1C=C[C@H](ON=C(C)CCC(=O)OC[C@H]2O[C@H](c3ccccc3)C=C[C@@H]2Oc2ccc(OC)cc2)[C@@H](CO)O1 | -0.409 | -0.324 | -0.163 | 0.13 | -1.06 | 0.372 | 0.215 | 0.403 (inactive) | -0.303 | -0.147
7 | COc1cccc([C@H]2Oc3ccc(OC)cc3C(=NOC(C)CN3CCCCc4nc(C)c(C)cc43)[C@@H]2O)c1 (stereo not given in full) | 0.161 | -0.0173 | -0.0005 | 0.561 | 0.0879 | 0.996 | 0.632 | -2.06 (inactive) | -0.0285 | 0.0854
8 | Cc1ccc(S(=O)(=O)OC[C@H]2CN3[C@H](c4ccc(Br)cc4)[C@@H](C)CC[C@H]3C(=O)O2)cc1 | -0.307 | 0.0709 | -0.106 | 0.255 | 0.0993 | 0.0865 | 1.01 | -0.636 (inactive) | -0.164 | -0.191
9 | COC(=O)CC=C[C@@H](C)[C@@H](C=NO[C@@H]1O[C@H](COC(C)=O)[C@@H](OC(C)=O)[C@H](OC(C)=O)[C@H]1OC(C)=O)NS(=O)(=O)c1ccc(C)cc1 | -0.486 | 0.969 | -0.158 | 0.367 | 1.11 | -0.993 | -1.37 | -0.443 (inactive) | 0.068 | -0.0645
10 | COc1cccc([C@H]2Oc3ccc(OC)cc3C(=NO[C@H](C)c3cn([C@H](CO)Cc4ccccc4)nn3)[C@@H]2O)c1 | -0.129 | -0.0315 | -0.112 | -0.0993 | -0.468 | -0.72 | -0.504 | 0.787 (inactive) | 0.107 | -0.134
11 | O=C1C[C@@H](O)[C@@H](O)[C@@H]2[C@@H]3C(=O)N(Cc4ccc5c(c4)OCO5)C(=O)[C@@H]3CC[C@H]12 | -0.296 | 0.348 | -0.0218 | 0.477 | 0.558 | 0.229 | 0.29 | 0.376 (inactive) | 0.078 | 0.0505
12 | CO[C@H]1COC(=O)CC=C[C@@H](C)[C@H](NS(=O)(=O)c2ccc(C)cc2)COC(=O)CCC[C@@H]1C | -0.366 | 0.906 | -0.154 | 0.21 | 0.18 | -0.25 | 0.185 | 0.408 (inactive) | -0.225 | -0.635
13 | CC(C)CON=C1C[C@@H](O)[C@@H](O)[C@@H]2[C@@H]3C(=O)N(C4CCCCC4)C(=O)[C@@H]3CC[C@@H]12 | -0.216 | 1.2 | -0.0955 | 0.0675 | -0.0187 | 1.45 | -0.115 | -0.0468 (inactive) | -0.0424 | -0.0994
14 | CCOC(=O)CCN1C(=O)[C@H]2[C@H]3[C@H](O)[C@H](O)CC(=NOCC(C)C)[C@H]3CC[C@H]2C1=O | 0.185 | 0.0849 | -0.0232 | 0.125 | -0.131 | -0.312 | 0.176 | 0.813 (inactive) | 0.349 | -0.264
15 | CC(C)=CCCC(C)=CCON=C1C[C@@H](O)[C@@H](O)[C@@H]2[C@@H]3C(=O)N(Cc4ccccc4)C(=O)[C@@H]3CC[C@H]12 | -0.402 | -0.0325 | -0.0263 | 0.734 | 0.686 | 0.774 | 1.06 | 0.134 (inactive) | 0.342 | -0.305
16 | CC(C)C[C@H](NC(=O)CCC1CC(OC(=O)NCc2cccc3ccccc23)CC2(CCCC(COC(=O)NCc3ccccc3)O2)O1)C(=O)NCC(c1ccccc1)c1ccccc1 (stereo not given in full) | -0.572 | 0.139 | -0.113 | 0.618 | 1.35 | 0.438 | 1.2 | 0.244 (inactive) | 0.289 | 0.238
17 | C[C@@H]1C=CCC(=O)OC[C@H]2O[C@@H](C=C[C@@H]2O)[C@H](C)C=CCC(=O)OC1 | -0.711 | 2.13 | -0.175 | -0.32 | -0.302 | -1.03 | 0.765 | -1.28 (inactive) | -0.291 | 0.28
